Reference: PubChem BioAssay AID1159580 (chemical genetic matrix, 2015)
Screen size: about 5,500 compounds; about 2,000 (36%) were called active. Not shown: some 18% with an inconclusive outcome. No stated cut-off is given here; in the data, active means normalized growth mostly below about 0.91 (no sharp cut-off); inconclusive means no clear call, values can overlap the other calls; inactive means mostly above about 0.92. Some of the results follow.

Assay: chemical genetic growth profiling, strain panel (AID 1159580);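 further: tested at 20 µM; growth read once vehicle control cultures reached saturation at 30 °C; 1 = growth at the plate median or of vehicle wells; lower values mean less growth of the strain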
Conditions: S. cerevisiae deletion strains, growth OD

Measured: normalized growth

CNCC[C@@H](Oc1ccccc1)c1ccccc1
inactive: locus YAL021C, strain ccr4, hits give low values 0.976 | locus YAL026C, strain drs2, hits give low values 0.961 | locus YAL030W, strain snc1, hits give low values 0.947 | locus YBL061C, strain skt5, hits give low values 0.98 | locus YBR009C, strain hhf1, hits give low values 0.974 | locus YBR023C, strain chs3, hits give low values 0.979 | locus YBR171W, strain sec66, hits give low values 0.979 | locus YBR231C, strain swc5, hits give low values 0.984 | locus YBR279W, strain paf1, hits give low values 0.982 | locus YCL011C, strain gbp2, hits give low values 0.975 | locus YCL016C, strain dcc1, hits give low values 0.979 | locus YCL061C, strain MRC1, hits give low values 0.982 | locus YCL069W, strain vba3, hits give low values 0.978 | locus YCR088W, strain abp1, hits give low values 0.983 | locus YDL005C, strain med2, hits give low values 0.983 | locus YDL040C, strain nat1, hits give low values 0.988 | locus YDR001C, strain nth1, hits give low values 0.974 | locus YDR069C, strain doa4, hits give low values 0.965 | locus YDR137W, strain rgp1, hits give low values 1.02 | locus YDR159W, strain sac3, hits give low values 0.944 | locus YDR195W, strain ref2 0.972 | locus YDR297W, strain sur2, hits give low values 0.98 | locus YDR334W, strain swr1, hits give low values 0.951 | locus YDR335W, strain msn5, hits give low values 0.965 | locus YDR392W, strain spt3, hits give low values 0.975 | locus YEL003W, strain gim4, hits give low values 0.973 | locus YEL037C, strain rad23, hits give low values 0.988 | locus YEL061C, strain CIN8 (second series), hits give low values 0.988 | locus YER015W, strain faa2, hits give low values 0.961 | locus YER016W, strain bim1, hits give low values 0.978 | locus YER111C, strain swi4, hits give low values 0.981 | locus YER155C, strain BEM2 (second series), hits give low values 0.978 | locus YFR010W, strain ubp6, hits give low values 0.964 | locus YGL167C, strain pmr1, hits give low values 0.977 | locus YGL173C, strain kem1, hits give low values 0.954 | locus YGL227W, strain vid30, hits give low values 0.97 | locus YGL240W, strain doc1, hits give low values 0.96 | locus YGL253W, strain hxk2, hits give low values 0.984 | locus YHR013C, strain ard1, hits give low values 0.973 | locus YHR027C, strain rpn1, hits give low values 0.946 | locus YHR030C, strain SLT2, hits give low values 1.01 | locus YHR079C, strain IRE1, hits give low values 0.995 | locus YHR142W, strain chs7, hits give low values 0.973 | locus YJL092W, strain hpr5, hits give low values 0.984 | locus YJL095W, strain BCK1 (second series), hits give low values 0.971 | locus YJL095W, strain BCK1, hits give low values 0.996 | locus YJL115W, strain asf1, hits give low values 0.957 | locus YJL129C, strain trk1, hits give low values 0.99 | locus YJL154C, strain vps35, hits give low values 0.97 | locus YJL164C, strain tpk1, hits give low values 0.987 | locus YJL166W, strain qcr8, hits give low values 0.976 | locus YJL187C, strain SWE1, hits give low values 0.98 | locus YJR066W, strain TOR1, hits give low values 0.946 | locus YKL160W, strain elf1, hits give low values 0.989 | locus YKR026C, strain gcn3, hits give low values 0.977 | locus YKR091W, strain srl3, hits give low values 0.988 | locus YLL001W, strain dnm1, hits give low values 0.988 | locus YLL026W, hits give low values 0.97 | locus YLL041C, strain sdh2, hits give low values 0.968 | locus YLR027C, strain aat2, hits give low values 0.962 | locus YLR113W, strain HOG1, hits give low values 0.965 | locus YLR221C, strain rsa3, hits give low values 0.976 | locus YLR258W, strain gsy2, hits give low values 0.981 | locus YLR262C, strain YPT6 (second series), hits give low values 0.982 | locus YLR320W, strain mms22, hits give low values 0.989 | locus YLR342W, strain FKS1, hits give low values 0.976 | locus YLR357W, strain rsc2, hits give low values 1.01 | locus YLR370C, strain arc18, hits give low values 0.981 | locus YLR384C, strain iki3, hits give low values 0.972 | locus YML120C, strain ndi1, hits give low values 0.983 | locus YMR058W, strain fet3, hits give low values 0.981 | locus YMR125W, strain sto1, hits give low values 0.979 | locus YMR129W, hits give low values 0.991 | locus YMR205C, strain PFK2, hits give low values 0.958 | locus YMR231W, strain pep5, hits give low values 0.984 | locus YNL071W, strain lat1, hits give low values 0.993 | locus YNL183C, strain NPR1, hits give low values 0.958 | locus YNL209W, strain ssb2, hits give low values 0.948 | locus YNL248C, strain rpa49, hits give low values 0.974 | locus YNL322C, strain KRE1 (second series), hits give low values 0.978 | locus YNR049C, strain mso1, hits give low values 0.969 | locus YOR001W, strain rrp6, hits give low values 0.972 | locus YOR070C, strain gyp1, hits give low values 0.989 | locus YOR080W, strain dia2, hits give low values 0.973 | locus YOR083W, strain WHI5, hits give low values 0.981 | locus YOR106W, strain vam3, hits give low values 0.972 | locus YOR231W, strain MKK1, hits give low values 1.01 | locus YOR265W, strain rbl2, hits give low values 0.98 | locus YOR270C, strain vph1, hits give low values 1.01 | locus YOR290C, strain snf2, hits give low values 0.974 | locus YPL051W, strain arl3, hits give low values 0.994 | locus YPL078C, strain atp4, hits give low values 0.984 | locus YPL106C, strain sse1, hits give low values 0.924 | locus YPL240C, strain hsp82, hits give low values 0.976 | locus YPL256C, strain CLN2, hits give low values 0.992
